About 2,100 (2.2%) of roughly 94,000 compounds were called active. The list comes from a sample in which actives are over-represented; it also holds similar structures and randomly drawn compounds. Unmarked numbers belong to inactive results. Cut-off read from the data, not from the text of the source: active = activity change below about -80%; inconclusive = no clear call, values can overlap the other calls; inactive = above that.

The nature of the test: P. falciparum Dd2 growth inhibitors, primary screen, SYBR Green fluorescence, single dose replicates (AID 1159554). The following applies: 72 h, at 10 µM, hits give low values.
Consider `COc1cccc(C#Cc2cnc3c(c2)C(=O)N([C@@H](C)CO)C[C@H](C)[C@@H](CN(C)C(=O)C2CCC2)O3)c1`, for which the activity change was -74.6%. For the molecule `C[C@H](CO)N1C[C@H](C)[C@@H](CN(C)S(C)(=O)=O)OCCCC[C@H](C)Oc2ccc(NC(=O)Nc3cccc4ccccc34)cc2C1=O`, the activity change is 11.4%. In the case of `C[C@H]1CN([C@@H](C)CO)S(=O)(=O)c2ccc(C#Cc3cccnc3)cc2O[C@H]1CN(C)C(=O)CN(C)C` it was -40.6%; in that of `CN1C(=O)c2cc(NC(=O)C3CCCC3)ccc2OC[C@H]2O[C@@H](CC(=O)NCCc3ccncc3)CC[C@H]21`, 22.6%; in that of `COc1ccc2c3c(n(C)c2c1)[C@H](CO)N(Cc1ccccc1Cl)CC31CN(C(=O)CN(C)C)C1`, -83.6% (active). In the case of `O=C(c1ccc(F)cc1)N1CC(=O)N2[C@H](C1)[C@@H](c1ccc(C#CC3CC3)cc1)[C@@H]2CO` it was -8.1%; in that of `O=C(Nc1ccccc1)N[C@@H]1CC[C@H](CCn2cc(-c3ccccc3F)nn2)O[C@@H]1CO`, -68%. In the case of `CCCC(=O)Nc1ccc2c(c1)OC[C@@H](C)N(Cc1ccccc1F)C[C@@H](C)[C@H](OC)CN(C)C2=O` it was -88.8% (active); in that of `O=C(Nc1cc(F)ccc1F)N1CC(=O)N2[C@H](CO)[C@@H](c3ccc(-c4cccnc4)cc3)[C@@H]2C1`, -15.2%; in that of `C[C@@H]1CN([C@@H](C)CO)C(=O)c2cccc(NC(=O)c3ccc(-c4nccs4)cc3)c2O[C@@H]1CN(C)Cc1ccncc1`, -15.6%. In the case of `COc1cccc(-c2cn(CC[C@@H]3CC[C@@H](NC(C)=O)[C@@H](CO)O3)nn2)c1`, the activity change is -3.98%. In the case of `O=C(c1ccccc1)N1CC(=O)N2[C@@H](CO)[C@H](c3ccc(C#CC4CC4)cc3)[C@@H]2C1` it was 16.5%.

On to `COc1ccc(CN(C)C[C@H]2Oc3ccc(NS(=O)(=O)c4ccc(Cl)cc4)cc3CC(=O)N([C@@H](C)CO)C[C@H]2C)cc1`, for which the activity change is 12.9%. Next, `C[C@@H]1CCCCO[C@@H](CN(C)C(=O)Nc2cccc3ccccc23)[C@H](C)CN([C@H](C)CO)C(=O)c2cc(NC(=O)NC3CCCCC3)ccc2O1`: -62.1%. Take `O=C(C1CCCC1)N1[C@H](CO)[C@@H](c2ccccc2)C12CN(CCC(F)(F)F)C2`: the activity change is -46.4%.

`CC(=O)N1[C@H](CN(C)S(=O)(=O)c2ccccc2)[C@H](c2ccccc2)[C@@H]1CO`: the activity change was 4.68%.

Consider `C[C@H]1CCCCO[C@@H](CN(C)C(=O)Nc2cccc3ccccc23)[C@@H](C)CN([C@@H](C)CO)C(=O)c2cc(NS(=O)(=O)c3ccc(Cl)cc3)ccc2O1`, for which the activity change was -44.1%. In the case of `Cc1ccccc1S(=O)(=O)N(C)C[C@@H]1OCc2ccccc2-c2c(n(C)c3ccccc23)C(=O)N([C@H](C)CO)C[C@H]1C` it was -67.7%; in that of `OC[C@H]1[C@@H](c2ccc(/C=C/c3ccccc3)cc2)[C@H]2CN(Cc3cccnc3)CCCCN21`, -61.1%. Take `O=C(NC1CCCCC1)N1CC2(C1)[C@H](c1ccccc1)[C@@H](CO)N2S(=O)(=O)Cc1ccccc1`: the activity change is -4.41%.

For `COc1ccc2c3c(n(C)c2c1)[C@H](CO)N(C(=O)Nc1c(C)noc1C)CC31CN(CC2CC2)C1`, the activity change was -7.59%. In the case of `CN1CCN(C(=O)C[C@H]2C[C@@H]3c4cc(NS(=O)(=O)c5ccc(F)cc5)ccc4O[C@@H]3[C@@H](CO)O2)CC1` it was -2.3%. In the case of `C[C@@H]1CCCCO[C@@H](CN(C)Cc2ccc(C(F)(F)F)cc2)[C@@H](C)CN([C@H](C)CO)C(=O)c2cc(NC(=O)Nc3ccccc3)ccc2O1` it was 74.5%. As for `COc1cccc(CNC(=O)C[C@@H]2CC[C@@H]3[C@H](COc4ccc(NC(C)=O)cc4C(=O)N3C)O2)c1`, the activity change is -0.731%. As to `O=C(N[C@H]1CC[C@@H](CCNS(=O)(=O)Cc2ccccc2)O[C@H]1CO)c1ccccc1F`, the activity change was -32.4%. Next, `Cc1ccc(S(=O)(=O)Nc2ccc3c(c2)CC(=O)N([C@@H](C)CO)C[C@H](C)[C@H](CN(C)Cc2ccc(C(=O)Nc4ccccc4N)cc2)O3)cc1`: -86.6% (active). On to `COc1cccc(CN2CC3(CN(Cc4ccccn4)C3)c3c([nH]c4cc(OC)ccc34)[C@@H]2CO)c1`, for which the activity change was -87.9% (active). Next, `C[C@H](CO)N1C[C@H](C)[C@H](CN(C)Cc2ccc(Oc3ccccc3)cc2)Oc2c(NC(=O)CCCCCC(=O)Nc3ccccc3N)cccc2C1=O`: -92.5% (active); `C[C@H]1CN([C@@H](C)CO)C(=O)c2cccc(NC(=O)CCCCCC(=O)Nc3ccccc3N)c2O[C@@H]1CN(C)S(=O)(=O)c1cn(C)cn1`: 22.6%; `COc1ccc(NC(=O)Nc2ccc3c(c2)C(=O)N([C@H](C)CO)C[C@H](C)[C@H](CN(C)Cc2ccncc2)OCCCC[C@H](C)O3)cc1`: 29.4%. Next, `CC(C)NC(=O)N(C)C[C@H]1Oc2cc(-c3cncnc3)ccc2S(=O)(=O)N([C@@H](C)CO)C[C@H]1C`: -83.1% (active); `COCCNC[C@@H]1[C@H](c2ccccc2)[C@H](CO)N1c1nc(C)c(C)s1`: -28.1%. Next, `O=C(Nc1ccc(F)cc1)N[C@H]1CC[C@H](CCn2cc(C3(O)CCCC3)nn2)O[C@@H]1CO`: -25.8%; `C[C@H](CO)N1C[C@H](C)[C@@H](CN(C)S(=O)(=O)c2ccc([N+](=O)[O-])cc2)OCc2ccccc2-c2c(n(C)c3ccccc23)C1=O`: -84.4% (active); `C[C@@H]1CCCCO[C@@H](CN(C)C(=O)Nc2ccccc2)[C@@H](C)CN([C@H](C)CO)C(=O)c2cc(NC(=O)Nc3ccc(F)cc3)ccc2O1`: 24.9%. Turning to `C[C@@H]1CN([C@@H](C)CO)C(=O)c2cc(NC(=O)CCCN(C)C)ccc2O[C@@H](C)CCCCO[C@H]1CN(C)C(=O)Nc1cccc2ccccc12`, the activity change was -85.2% (active). Next, `Cc1noc(C)c1S(=O)(=O)Nc1ccc2c(c1)C(=O)N([C@@H](C)CO)C[C@H](C)[C@@H](CN(C)C(=O)Nc1cccc3ccccc13)OCCCC[C@H](C)O2`: -88.5% (active); `C[C@@H]1CN([C@@H](C)CO)S(=O)(=O)c2ccc(C#CC(C)(C)O)cc2O[C@H]1CN(C)C(=O)CN(C)C`: 31.6%; `CCCN(C)C[C@H]1Oc2cc(C#CCC(C)C)ccc2S(=O)(=O)N([C@H](C)CO)C[C@H]1C`: -26.1%. In the case of `Cc1ccc(S(=O)(=O)Nc2ccc3c(c2)C(=O)N([C@H](C)CO)C[C@H](C)[C@@H](CN(C)C(=O)Nc2ccc4c(c2)OCO4)OCCCC[C@@H](C)O3)cc1` it was -34.5%; in that of `O=C(Nc1ccc(F)cc1)N1CCCCN2[C@H](CO)[C@H](c3ccc(C#Cc4ccccc4)cc3)[C@H]2C1`, -83.4% (active); in that of `CCCC#Cc1ccc2c(c1)O[C@@H](CN(C)C(=O)c1ccccc1F)[C@H](C)CN([C@H](C)CO)S2(=O)=O`, -85.1% (active). On to `O=C(NC1CCCCC1)N[C@H]1CC[C@H](CCNS(=O)(=O)c2ccc(F)cc2)O[C@H]1CO`, for which the activity change is 24.8%. Next, `CC(C)NC(=O)Nc1ccc2c(c1)C(=O)N([C@@H](C)CO)C[C@H](C)[C@H](CN(C)S(=O)(=O)c1ccc(Cl)cc1)OCCCC[C@H](C)O2`: -79.5%.

Source of the values: PubChem BioAssay AID1159554 (Broad Institute, 2015).
